The source of these data is PubChem BioAssay.

For one assay, the target named is Albumin (Bos taurus) (UniProt P02769). The assay is described as follows: compounds binding labelled BSA control protein – biochemical, small-molecule microarray, Alexa647 label, 635/667 nm fluorescence, artefact control for SMM control protein annotation, profiling panel (AID 1118).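 Note: score merges 667 nm emission intensity and signal-to-noise per printed compound spot.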 The conditions noted are these: BSA-A647 binding, fluorescence 635 nm, higher = more signal.

Assay [1] in a line: probe aXIP binding to arrayed compounds – biochemical, NeuroSMM set, 635/667 nm fluorescence, primary screen (AID 1119).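 Note: probe is the protein aXip251-270 applied at 1 µg/mL to compound-printed slides; binding of probe to printed compounds measured as 667 nm fluorescence plus signal to noise.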 Conditions: small-molecule microarray, higher = more signal, called active from +8 up or from −8 down.
Assay [2] can be described thus: probe aNOTCH3 binding on compound microarray – biochemical, small-molecule microarray, 635/667 nm fluorescence, primary screen (AID 1120).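 Note: probe is a biotin-tagged antibody raised against NOTCH3 rather than NOTCH3 protein; score merges spot fluorescence near 667 nm with spot signal to noise.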 Conditions: higher = more signal.
Assay [3] can be described thus: probe aNOTCH2 binding on compound microarray – biochemical, small-molecule microarray, 635/667 nm fluorescence, primary screen (AID 1121).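 Note: score merges feature fluorescence read at 667 nm with its signal to noise.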 Conditions: higher = more signal.
For assay [4], the target named is Carbonic anhydrase 2 (Homo sapiens) (UniProt P00918). The assay can be described thus: compounds binding carbonic anhydrase 2 – biochemical, small-molecule microarray, Alexa647-labelled CAII, profiling panel (AID 1122). Conditions: CAII-A647 binding fluorescence, higher = more signal.
Assay [5] can be described thus: COS7 lysate on small-molecule microarray, probe aHis, 635 nm (AID 1123).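 Note: z-score combines 667nm fluorescence intensity with signal-to-noise per printed compound spot.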 Conditions: COS7 cell lysate, fluorescence, higher = more signal.
Assay [6] can be described thus: probe aLAP1 signal on lysate-treated microarray – cell lysate, small-molecule microarray, COS7 lysate, primary screen (AID 1124).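 Note: lysate comes from COS7 cells expressing LAP1 and is applied at 0.3 µg/mL; score merges spot fluorescence near 667 nm with signal-to-noise over triplicate slides.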 The conditions noted are these: probe aLAP1, fluorescence, higher = more signal.
A further assay concerns Sam68 (KHDRBS1). The assay can be described thus: compounds binding KHDRBS1 protein – biochemical, small-molecule microarray, 635 nm fluorescence, primary screen (AID 1125).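 Note: score merges 667 nm channel intensity with signal to noise over triplicate slides.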 Conditions: higher = more signal.
Assay [7] concerns Chordin-like protein 2 (CHRDL2). The assay can be described thus: compounds binding chordin-like 2 – biochemical, small-molecule microarray, 635 nm fluorescence, primary screen (AID 1126).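 Note: printed compound slides probed with Chrdl2 protein at 4 µg/mL for 1 h at 4 C; score merges 667 nm emission intensity with signal to noise over three replicate slides.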 The conditions noted are these: fluorescence 635 nm, higher = more signal.
The target in assay [8] is Concanavalin-A (Canavalia ensiformis) (UniProt P02866). The assay can be described thus: compounds binding concanavalin A lectin – biochemical, small-molecule microarray, Alexa647 label, 635 nm, artefact control for SMM control protein annotation, primary screen (AID 1127).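 Note: z combines 667 nm emission intensity with signal-to-noise across three replicate slides.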 Conditions: ConA-A647 binding fluorescence, higher = more signal.

Structures are written as SMILES. Calls of active or inactive are those of the source.

Chain of Albumin (Bos taurus) (P02769 whole entry, looked up): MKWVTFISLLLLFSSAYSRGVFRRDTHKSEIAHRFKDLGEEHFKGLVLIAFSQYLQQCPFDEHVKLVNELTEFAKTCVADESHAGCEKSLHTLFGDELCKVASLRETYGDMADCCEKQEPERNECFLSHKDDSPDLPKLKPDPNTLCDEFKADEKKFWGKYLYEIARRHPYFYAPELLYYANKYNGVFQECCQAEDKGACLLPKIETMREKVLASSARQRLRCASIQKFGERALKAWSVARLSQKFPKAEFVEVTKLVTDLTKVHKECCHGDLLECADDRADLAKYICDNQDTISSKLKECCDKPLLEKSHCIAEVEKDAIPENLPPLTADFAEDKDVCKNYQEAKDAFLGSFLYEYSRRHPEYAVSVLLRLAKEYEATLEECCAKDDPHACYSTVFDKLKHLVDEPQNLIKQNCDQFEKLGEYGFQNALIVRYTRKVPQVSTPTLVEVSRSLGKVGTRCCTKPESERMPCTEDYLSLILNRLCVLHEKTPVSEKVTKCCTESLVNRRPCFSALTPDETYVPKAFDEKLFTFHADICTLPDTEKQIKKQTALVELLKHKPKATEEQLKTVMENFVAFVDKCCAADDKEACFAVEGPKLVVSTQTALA
Chain of Concanavalin-A (Canavalia ensiformis) (P02866 whole entry, looked up): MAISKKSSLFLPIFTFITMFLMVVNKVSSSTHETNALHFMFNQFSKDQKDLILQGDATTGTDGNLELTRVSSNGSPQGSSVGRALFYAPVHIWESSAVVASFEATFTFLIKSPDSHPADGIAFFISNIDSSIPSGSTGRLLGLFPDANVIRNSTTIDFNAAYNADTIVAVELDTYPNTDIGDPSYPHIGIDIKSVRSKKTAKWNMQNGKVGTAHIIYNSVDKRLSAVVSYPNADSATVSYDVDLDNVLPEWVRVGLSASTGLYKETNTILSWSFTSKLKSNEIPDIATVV

For `C=CCC(OC(C)=O)[C@@H]1[C@@H](N(Cc2cc3ccccc3o2)C(=O)c2ccc(C)cc2)c2cc(OCCCO)ccc2N1C(=O)Cc1ccc(OC)cc1` (stereo not given in full), the composite z-score in the assay with Albumin (Bos taurus) is -0.204; in [2], -0.176; in assay [3] it was -0.0811; in assay [4], -0.119; in assay [5], 0.59; in assay [6] it was 0.128. The figures for the composite z-score (in the assay on Sam68 (KHDRBS1); in assay [7]; in assay [8]) were 0.0262, 0.172 and 0.217, respectively. Moreover, the composite Z-score in assay [1] is 0.264 (inactive).

As for `COCCCNC(=O)[C@@]1(Cc2ccccc2CN=[N+]=[N-])N=C(c2ccc(OCCCO)cc2)O[C@H]1c1ccccc1`, the composite z-score is 0.954 in the assay with Albumin (Bos taurus); 0.269 in assay [2]; -0.0006 in [3]; 0.254 in [4]; 2.85 in [5]; 0.832 in assay [6]. Also, the composite z-score is 1.3 with Sam68 (KHDRBS1), -0.751 in assay [7] and 1.03 in [8]. Also, the composite Z-score in assay [1] was 0.443 (inactive).

On to `O=C1O[C@@H](c2ccccc2)[C@@H](c2ccccc2)N2[C@@H](c3ccc(O)cc3)[C@]3(C(=O)Nc4ccc(C#CC5(O)CCCCCC5)cc43)[C@@H](C(=O)NC[C@H](O)c3ccccc3)[C@H]12`, for which the composite z-score is 0.0697 with Albumin (Bos taurus); -0.262 in [2]; -0.0984 in [3]; 0.547 in [4]; 1.05 in assay [5]; 0.632 in assay [6]. Besides, the composite z-score is 0.686 in the assay with Sam68 (KHDRBS1), -0.703 in [7] and 0.221 in [8]. Besides, the composite Z-score in assay [1] was 0.2 (inactive).

Consider `CC(C)N1C(=O)c2ccccc2[C@@H](C(=O)NC2CC2)[C@@H]1c1ccc(CO)cc1`, for which the composite z-score with Albumin (Bos taurus) was 0.368; in assay [2] it was 0.0246; in [3], -0.161; in assay [4], 0.742; in [5], 0.467; in assay [6], 0.37. Also, the composite z-score was found to be 0.343 with Sam68 (KHDRBS1), 0.593 in assay [7] and 0.697 in assay [8]. Further, the composite Z-score in assay [1] is 0.131 (inactive).

On to `C=CCC(OC(C)=O)[C@@H]1[C@@H](N(Cc2ccc(-c3ccccc3)cc2)C(=O)Cc2ccc(F)cc2)c2cc(OCCCO)ccc2N1C(=O)Cc1ccc(OC)cc1` (stereo not given in full), for which the composite z-score was -0.0495 with Albumin (Bos taurus); -0.0817 in assay [2]; -0.141 in assay [3]; 0.207 in [4]; 0.377 in assay [5]; 0.0514 in [6]. For the same compound, the composite z-score in the assay with Sam68 (KHDRBS1) is -0.274; in assay [7], -0.0031; in [8], 0.774. For the same compound, the composite Z-score in assay [1] is -0.101 (inactive).

In the case of `CN(C)C(=O)[C@@]1(CCS(=O)(=O)c2ccccc2)N=C(c2ccc(OCCCO)cc2)O[C@H]1c1ccccc1`, the composite z-score was 1.02 with Albumin (Bos taurus); 0.413 in [2]; -0.115 in assay [3]; 0.646 in assay [4]; 2.15 in assay [5]; 0.862 in [6]. In addition, the results for the composite z-score (with Sam68 (KHDRBS1); in assay [7]; in assay [8]) were 1.16, -0.98 and 0.761, respectively. Besides, the composite Z-score in assay [1] was 1.19 (inactive).

With `CCCCCCCCCCC(O)C1C=CC2C(=O)N(C)C(=O)C2N1Nc1ccc([N+](=O)[O-])cc1[N+](=O)[O-]` (stereo not given), the composite z-score is 0.884 with Albumin (Bos taurus); 0.0668 in assay [2]; 0.0807 in assay [3]; 0.589 in assay [4]; 2.32 in [5]; 0.141 in assay [6]. Further, the values for the composite z-score (with Sam68 (KHDRBS1); in assay [7]; in [8]) were 1.11, -0.0731 and 1.14, respectively. Moreover, in [1], the composite Z-score was 0.423 (inactive).

`C=CCC(OC(C)=O)[C@@H]1[C@@H](N(Cc2cccc3ccccc23)C(=O)Cc2ccc(F)cc2)c2cc(OCCCO)ccc2N1C(=O)c1ccc2ccccc2n1` (stereo not given in full): the composite z-score is -0.0728 with Albumin (Bos taurus); -0.0125 in [2]; 0.0156 in [3]; 0.409 in assay [4]; 0.0549 in [5]; 0.398 in assay [6]. Further, the results for the composite z-score (in the assay on Sam68 (KHDRBS1); in assay [7]; in assay [8]) were -0.301, 0.192 and 0.483, respectively. The composite Z-score in assay [1] was -0.486 (inactive).
